Sampled rows, rich in hits. Any-hit rate of the full collection: about 9.8%.
HPGD inh: qHTS Assay for Inhibitors of HPGD (15-Hydroxyprostaglandin Dehydrogenase); 15-hydroxyprostaglandin dehydrogenase [NAD(+)] (Homo sapiens), P15428; purified HPGD, NADH fluorescence kinetic, PGE2 substrate; Potency, µM, inactives show at the top dose activity change, negative = inhibition, actives largely listed as inhibitors; 150,000 tested, 4.3% active; also: potency is read from the fitted curve at half-maximal effect; % is scaled to controls: 0 for no effect and ±100 for the full control effect
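NADH formation kinetics: reaction with 30 uM PGE2 and 1 mM NAD+ (final), 20 nM enzyme, Tris-HCl pH 8 with Tween 20, after 15 min compound preincubation at room temperature. Fluorescence change, last versus first of five reads.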
HTT ATP protect: qHTS Multiplex Assay to Identify Dual Action Probes in a Cell Model of Huntington: Cytoprotection (ATP); PC12 HTT-Q103 induced, cytoprotection, ATP luminescence, 40 h; Potency, µM (doses to about 56.4 µM), without a hit: cytoprotection (ATP increase), usual class: activators; 230,000 tested, 0.14% active; AID 1471, 2008; active = well fitted curve in the direction sought with a large enough effect; inconclusive = small, poorly fitted or top-dose-only effect, or another doubt; inactive = no such curve, though single readings can be large; an effect the other way counts as inactive or inconclusive; also: potency is read from the fitted curve at half-maximal effect; % of control where 0% means no effect; nearly all actives have a fitted effect of over 45% in size
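Huntington model: PC12 line, ecdysone-inducible HTTQ103 exon1–GFP, tebufenozide 100 nM. Test articles in a dose series. Endpoint luminescence from cellular ATP.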
JMJD2E inh: qHTS Assay for Inhibitors of Human Jumonji Domain Containing 2E (JMJD2E); JMJD2E catalytic domain, FDH-coupled NADH fluorescence (FDH is formaldehyde dehydrogenase); Potency, µM (titrated, usually from 57.1 µM), without a hit: at the top dose activity change, negative = inhibition, usual class: inhibitors; 230,000 tested, 1.6% active; AID 2147, 2009;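 also: potency is read from the fitted curve at half-maximal effect; 0% = wells with enzyme and -100% = buffer wells without enzyme; nearly all actives have a fitted effect of over 50% in size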
ALDH1A1 inh: qHTS Assay for Inhibitors of Aldehyde Dehydrogenase 1 (ALDH1A1) | Potency, µM (doses to about 75.3 µM), inactives show at the highest dose activity, negative = inhibition, actives largely listed as inhibitors | AID 1030, 2008 | Purified ALDH1A1, NADH fluorescence, propionaldehyde substrate | 220,000 tested, 7.3% active;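 also: potency is read from the fitted curve at half-maximal effect; plate controls were no enzyme wells and a reference inhibitor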
Target sequence (P00352 whole entry, looked up): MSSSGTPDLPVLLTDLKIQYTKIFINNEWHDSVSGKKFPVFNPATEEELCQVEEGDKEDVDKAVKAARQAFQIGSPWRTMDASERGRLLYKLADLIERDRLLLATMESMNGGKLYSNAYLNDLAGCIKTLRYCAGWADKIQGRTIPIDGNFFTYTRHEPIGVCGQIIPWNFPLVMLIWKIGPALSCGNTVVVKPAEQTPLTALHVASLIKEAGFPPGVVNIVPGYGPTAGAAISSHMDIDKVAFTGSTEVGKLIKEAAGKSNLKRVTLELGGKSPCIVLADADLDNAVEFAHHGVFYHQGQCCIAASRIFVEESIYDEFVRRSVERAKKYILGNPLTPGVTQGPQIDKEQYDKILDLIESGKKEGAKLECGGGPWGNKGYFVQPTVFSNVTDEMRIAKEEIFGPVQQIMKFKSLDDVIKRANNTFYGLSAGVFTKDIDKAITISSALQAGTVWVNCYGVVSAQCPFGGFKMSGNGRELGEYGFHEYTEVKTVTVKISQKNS
HTT aggregate: qHTS Multiplex Assay to Identify Dual Action Probes in a Cell Model of Huntington: Aggregate Formation (GFP); 220,000 tested, 1.1% active; Potency, µM (series often up to 46.1 µM), for inactives: top-dose activity change, negative = inhibition, usual class: inhibitors; PC12 HttQ103-GFP aggregates, Acumen cytometry, 40 h; active = well fitted curve in the direction sought with a large enough effect; inconclusive = small, poorly fitted or top-dose-only effect, or another doubt; inactive = no such curve, though single readings can be large; an effect the other way counts as inactive or inconclusive; also: potency is read from the fitted curve at half-maximal effect; % is scaled to controls: 0 for no effect and ±100 for the full control effect; nearly all actives have a fitted effect of over 60% in size
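PC12 cells with ecdysone-inducible HTT exon1 Q103-GFP, induced by 100 nM tebufenozide, given compounds in a concentration series. GFP aggregates (1–25 um, 6 SD above background) counted in lysates by laser-scanning cytometry, 488 nm excitation.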
CBFb-RUNX1 inh: qHTS Assay for Compounds Blocking the Interaction Between CBF-beta and RUNX1 for the Treatment of Acute Myeloid Leukemia; Runt-related transcription factor 1 (Homo sapiens) + Core-binding factor subunit beta …; AlphaScreen CBFb-His/RUNX1-biotin binding, biochemical; Potency, µM (titrated, usually from 59.8 µM), inactives show at the top dose activity, negative = inhibition, hits mostly inhibitors; 230,000 tested, under 10 active; AID 1477, 2009; active = well fitted curve in the direction sought with a large enough effect; inconclusive = small, poorly fitted or top-dose-only effect, or another doubt; inactive = no such curve, though single readings can be large; an effect the other way counts as inactive or inconclusive; also: % of control where 0% means no effect
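CBFb-His/RUNX1-biotin, 30 nM each, preincubated 20 min RT; compound 15 min RT; Ni + streptavidin beads 50 ng each, 90 min RT; AlphaScreen read.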
* = called active by the depositor; [ ] = dose if it differs, or a comment. Unless noted, calls follow the shape of the dose curve; as a rule, active = well fitted inhibition curve with a large enough effect (not every such curve was filed as active); inconclusive = small, poorly fitted or top-dose-only effect, or another doubt; inactive = no such curve, though single readings can be large or run the other way.

O=C(CSc1ccc2nnc(-c3cccs3)n2n1)N1CCCC1 was read as HTT ATP protect -19%, JMJD2E inh inconclusive, ALDH1A1 inh inconclusive, HTT aggregate -8% and CBFb-RUNX1 inh 18%.
`O=C(NCCCN1CCOCC1)C(=O)N/N=C/c1ccc(F)cc1` gave HTT ATP protect -6%[10 µM], JMJD2E inh 6%, ALDH1A1 inh 5%, HTT aggregate -15%[9.22 µM] and CBFb-RUNX1 inh 6%.
CC(C)(C)c1nnc(SCC(=O)c2ccccc2)n(N)c1=O was read as HPGD inh 25µM*, JMJD2E inh -8%, ALDH1A1 inh 9%, HTT aggregate 10% and CBFb-RUNX1 inh -8%.
Screening Cc1ccc(N/C=C/C(=O)c2cccs2)cc1 returned JMJD2E inh 7%, ALDH1A1 inh inconclusive, HTT aggregate -4% and CBFb-RUNX1 inh 15%.
`Cc1cc(/C=C(\C#N)c2nnc(N3CCOCC3)n2-c2ccccc2)c(C)n1-c1ccccc1` gave HPGD inh -15%, HTT ATP protect -2%[10 µM], JMJD2E inh -2%, ALDH1A1 inh inconclusive, HTT aggregate inconclusive and CBFb-RUNX1 inh 3%.
O=c1nc2c(O)cccn2c2c1c(=O)[nH]c1ccccc12 was read as HPGD inh inconclusive, HTT ATP protect -4%[10 µM], JMJD2E inh 11µM*, ALDH1A1 inh 20µM*, HTT aggregate 29% and CBFb-RUNX1 inh 6%.
Screening CCN1CCCc2cc(CN(CCN3CCOCC3)C(=S)Nc3ccc(C)cc3)ccc21 returned HTT ATP protect -45%, JMJD2E inh inconclusive, ALDH1A1 inh 6.3µM*, HTT aggregate 5% and CBFb-RUNX1 inh inconclusive.
O=C(CSc1ccc2c(c1)OCCO2)NCC1CCCO1 (stereo not drawn) was read as HPGD inh 16µM*, HTT ATP protect -16%, JMJD2E inh -10%, ALDH1A1 inh inconclusive, HTT aggregate -8% and CBFb-RUNX1 inh -5%.
`CCCCN1CCCC1CNC(=O)c1cc(C#N)c2ccccc2c1OC` (stereo not drawn) gave JMJD2E inh inconclusive and CBFb-RUNX1 inh 8%.
Screening O=C(CNC(=S)N(CCCN1CCOCC1)Cc1cccs1)N1CCCCCC1 returned HTT ATP protect -2%, JMJD2E inh -1%, ALDH1A1 inh inconclusive, HTT aggregate -11% and CBFb-RUNX1 inh -10%.
C#CCCCO/N=C1/C[C@@H](O)[C@@H](O)[C@@H]2[C@@H]3C(=O)N(Cc4ccccc4)C(=O)[C@H]3CC[C@@H]12 was read as HTT ATP protect 1%[10 µM], ALDH1A1 inh 15%[13.5 µM] and CBFb-RUNX1 inh 0%[13.1 µM].
Screening C=CCOn1c(=O)c(-c2ccc(OC)c(OC)c2)[n+]([O-])c2ccccc21 returned HPGD inh -28%, HTT ATP protect -21%, JMJD2E inh -8%, ALDH1A1 inh inconclusive, HTT aggregate 3% and CBFb-RUNX1 inh -5%.
[O-]/[N+](=C\c1cccc(Br)c1)c1ccccc1 was read as HTT ATP protect -28%, JMJD2E inh -29%, ALDH1A1 inh 0.32µM*, HTT aggregate -2% and CBFb-RUNX1 inh 3%.
`O=C(COc1ccccc1-c1ccccc1)NCc1ccco1` gave HTT ATP protect -16%, JMJD2E inh -9%, ALDH1A1 inh 7.1µM*, HTT aggregate 6% and CBFb-RUNX1 inh -11%.

Screening results: PubChem, National Center for Advancing Translational Sciences (NCATS)
